Test results published in PubChem BioAssay (EPA / NIEHS).
Results filed as inconclusive are left out. The source made the active and inactive calls. The calls were made as follows, unless noted: active = hit-call score of the fitted dose curve at least 0.9, where 1 is the maximum; inconclusive = response in the unintended direction; inactive = score below 0.9.

What was measured:
[1] = TOX21_p53_BLA_p2_viability: Viability Assessment in the Tox21 HCT-116 p53 Agonism Beta-lactamase Assay, Phase 2 (AID 2283591);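 also: compound exposure lasted 16 h at 37 °C; actives lower the ATP signal meaning cytotoxicity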
In short: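 HCT116 p53-bla cells, 4000/well, dosed after 5 h plating (217-fold dilution of DMSO stocks) and incubated 16 h at 37C. Viability taken as cellular ATP by CellTiter-Glo luminescence after 30 min RT; signal loss marks cytotoxicity.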

[2] = target: Cellular tumor antigen p53 (Homo sapiens) (UniProt P04637); assay: TOX21_p53_BLA_p2_ratio: Tox21 HCT-116 p53 Agonism Beta-lactamase Assay, Ratio, Phase 2 (AID 2283592)
Cellular tumor antigen p53 (Homo sapiens), sequence (P04637 whole entry, looked up): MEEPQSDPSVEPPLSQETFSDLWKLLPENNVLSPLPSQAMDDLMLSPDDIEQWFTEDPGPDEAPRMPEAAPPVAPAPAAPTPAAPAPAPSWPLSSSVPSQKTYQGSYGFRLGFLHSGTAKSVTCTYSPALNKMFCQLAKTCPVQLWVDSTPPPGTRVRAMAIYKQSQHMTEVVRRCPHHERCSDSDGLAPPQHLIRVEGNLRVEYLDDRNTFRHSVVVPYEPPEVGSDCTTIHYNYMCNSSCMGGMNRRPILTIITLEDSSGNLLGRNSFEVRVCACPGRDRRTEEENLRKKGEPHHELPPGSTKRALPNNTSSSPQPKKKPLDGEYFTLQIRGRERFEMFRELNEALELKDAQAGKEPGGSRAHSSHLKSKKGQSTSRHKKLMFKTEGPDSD
In short: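 DMSO-normalized, positive-direction endpoint derived from the 460 nm/530 nm FRET ratio in HCT116 p53 beta-lactamase reporter cells exposed 16 h at 37C and loaded with CCF4-AM for 2 h.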

[3] = TOX21_p53_BLA_p3_viability: Viability Assessment in the Tox21 HCT-116 p53 Agonism Beta-lactamase Assay, Phase 3 (AID 2283593);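 also: cells exposed to compound for 16 h before reading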
In short: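 HCT116 cells, 4000/well, dosed 5 h after plating by pin transfer (217-fold dilution from DMSO stock) and incubated 16 h at 37C, 5% CO2. Viability read as ATP luminescence with CellTiter-Glo after 30 min at room temperature.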

[4] = target: Cellular tumor antigen p53 (Homo sapiens) (UniProt P04637); assay: TOX21_p53_BLA_p3_ratio: Tox21 HCT-116 p53 Agonism Beta-lactamase Assay, Ratio, Phase 3 (AID 2283596)
In short: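 Cells were seeded at 4000/well, rested 5 h at 37C, then dosed with DMSO compound solutions (217-fold dilution) for 16 h. CCF4-AM substrate was loaded for 2 h at room temperature, and the 460/530 nm emission ratio was fitted for gain of signal versus DMSO.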

[5] = TOX21_p53_BLA_p5_viability: Viability Assessment in the Tox21 HCT-116 p53 Agonism Beta-lactamase Assay, Phase 5 (AID 2283600)
In short: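 Here cell health was gauged by ATP levels in wells holding 4000 cells, each treated 16 h with DMSO-delivered compounds at 217-fold dilution; reduced luminescence marked toxicity.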

[6] = target: Cellular tumor antigen p53 (Homo sapiens) (UniProt P04637); assay: TOX21_p53_BLA_p4_ratio: Tox21 HCT-116 p53 Agonism Beta-lactamase Assay, Ratio, Phase 4 (AID 2283601)
In short: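 HCT-116 p53 beta-lactamase reporter cells (4000/well) preincubated 5 h, then compound (217-fold dilution of DMSO stock) for 16 h at 37C. CCF4-AM substrate added 2 h at room temperature; 460/530 nm emission ratio fitted upward versus DMSO.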

[7] = TOX21_TR_RXR_BLA_Agonist_Followup_viability: Viability Assessment in the Tox21 Thyroid Hormone Receptor beta Retinoid X Receptor alpha (RXRa) Agonism Beta-lactamase (BLA) Follow-Up Assay (AID 2283970)
In short: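 Viability counter-screen run alongside the RXRa bla follow-up: HEK293T reporter cells were treated for 16h at 37C in stripped-serum medium, then ATP was quantified by luciferase-coupled CellTiter-Glo. Decreased signal relative to DMSO marked cytotoxicity.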

[8] = tested on: Brachyury (BRA) Protein Expression, Deisenroth Lab, TBXT (gene 6862); assay: CCTE_Deisenroth_DEVTOX-GLR_legacy_Bra: (Legacy) CCTE's DevTox GLR-Endo Assay Evaluation of Brachyury (BRA) Protein Expression, Deisenroth Lab (AID 2284329; active = hit-call score of the fitted dose curve at least 0.9, where 1 is the maximum; inactive = score below 0.9)
In short: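 Readout: percent Bra+ cells by high-content fluorescence imaging, Bra+ meaning mean intensity 5x BMAD over pluripotent control median. RUES2-GLR cells dosed twice over 48 h differentiation; DMSO-control median subtracted before concentration-response fitting.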

[9] = tested on: SRY-box transcription factor 17 (SOX17) Protein Expression, Deisenroth Lab, SOX17 (gene 64321); assay: CCTE_Deisenroth_DEVTOX-GLR_legacy_Sox17: (Legacy) CCTE's DevTox GLR-Endo Assay Evaluation of SRY-box transcription factor 17 (SOX17) Protein Expression, Deisenroth Lab (AID 2284341; active = hit-call score of the fitted dose curve at least 0.9, where 1 is the maximum; inactive = score below 0.9); conditions: actives raise or lower the signal
In short: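 Endoderm-differentiation readout in RUES2-GLR human pluripotent cells at 48 h, concentrations spanning 1 nM - 200 uM. Sox17-positive cells divided by total cell count; gain or loss relative to DMSO solvent control, n=4 experimental replicates.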

[10] = tested on: SRY-box transcription factor 2 (SOX2) Protein Expression, Deisenroth Lab, SOX2 (gene 6657); assay: CCTE_Deisenroth_DEVTOX-GLR_legacy_Sox2: (Legacy) CCTE's DevTox GLR-Endo Assay Evaluation of SRY-box transcription factor 2 (SOX2) Protein Expression, Deisenroth Lab (AID 2284346; active = hit-call score of the fitted dose curve at least 0.9, where 1 is the maximum; inactive = score below 0.9)
In short: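 Read-out: fraction of Sox2+ cells by high-content fluorescence imaging of fixed RUES2-GLR cells after 48 h differentiation with two 24 h-spaced exposures. Positivity cutoff 5x BMAD above endoderm control median; 0.2% DMSO median subtracted.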

[11] = tested on: SRY-box transcription factor 2 (SOX2) Protein Expression, Deisenroth Lab, SOX2 (gene 6657); assay: CCTE_Deisenroth_DEVTOX-GLR_Endo_SOX2: CCTE's DevTox GLR-Endo Assay Evaluation of SRY-box transcription factor 2 (SOX2) Protein Expression, Deisenroth Lab (AID 2284412)
In short: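 Endpoint is percent SOX2-positive cells (SOX2+ count/total cells) minus 0.2% DMSO control, from high-content imaging of fixed, nuclear-stained RUES2-GLR cells. Dosing twice at 24 h intervals over 48 h differentiation, 1 nM–200 uM in 10 points.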

[12] = tested on: SRY-box transcription factor 17 (SOX17) Protein Expression, Deisenroth Lab, SOX17 (gene 64321); assay: CCTE_Deisenroth_DEVTOX-GLR_Endo_SOX17: CCTE's DevTox GLR-Endo Assay Evaluation of SRY-box transcription factor 17 (SOX17) Protein Expression, Deisenroth Lab (AID 2284413; active = hit-call score of the fitted dose curve at least 0.9, where 1 is the maximum; inactive = score below 0.9)
In short: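 Human RUES2-GLR cells carrying an inducible fluorescent reporter are differentiated in defined media for 48 h and dosed twice, 24 h apart. After fixation and nuclear staining, imaging yields SOX17+ cell percentage relative to 0.2% DMSO-treated differentiated cells.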

[13] = CCTE_Deisenroth_DEVTOX-GLR_Endo_CellCount: Viability Assessment in CCTE's DevTox GLR-Endo Assay, Deisenroth Lab (AID 2284420; active = hit-call score of the fitted dose curve at least 0.9, where 1 is the maximum; inactive = score below 0.9)
In short: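 Measured 48 h after dosing: fluorescent nuclei counted by imaging in human RUES2-GLR cells under defined differentiation media, tested at 1 nM - 200 uM. Values are percent cell-count change relative to 0.2% DMSO.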

[14] = tested on: SRY-box transcription factor 17 (SOX17) Protein Expression, Deisenroth Lab, SOX17 (gene 64321); assay: CCTE_Deisenroth_DEVTOX-GLR_Pluri_SOX17: CCTE's DevTox GLR-Pluri Assay Evaluation of SRY-box transcription factor 17 (SOX17) Protein Expression, Deisenroth Lab (AID 2284427)
In short: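 Using an inducible fluorescent SOX17 reporter in human pluripotent RUES2-GLR cells, compounds (1 nM - 200 uM) were given twice over 48 h differentiation. Percent SOX17+ cells minus DMSO control came from high-content image analysis.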

[15] = tested on: Brachyury (BRA) Protein Expression, Deisenroth Lab, TBXT (gene 6862); assay: CCTE_Deisenroth_DEVTOX-GLR_Pluri_BRA: CCTE's DevTox GLR-Pluri Assay Evaluation of Brachyury (BRA) Protein Expression, Deisenroth Lab (AID 2284429)
In short: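 RUES2-GLR reporter line; 48 h mesoderm differentiation; two exposures, 24 h apart; 1 nM - 200 uM, 10 points; nuclear stain, high-content imaging, 5 fields/well; endpoint = %BRA+ cells of total count minus 0.2% DMSO; n=4.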

[16] = CCTE_Deisenroth_DEVTOX-GLR_Pluri_CellCount: Viability Assessment in CCTE's DevTox GLR-Pluri Assay Evaluation of Total Cell Counts, Deisenroth Lab (AID 2284430; active = hit-call score of the fitted dose curve at least 0.9, where 1 is the maximum; inactive = score below 0.9)
In short: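 Cytotoxicity readout: fluorescent nuclei counts by high-content imaging, expressed as percent change relative to 0.2% DMSO. Human RUES2-GLR pluripotent line differentiated 48 h, dosed twice at 24-h intervals across 1 nM - 200 uM (10 points).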

[17] = target: Cellular tumor antigen p53 (Homo sapiens) (UniProt P04637); assay: TOX21_p53_BLA_p5_ratio: Tox21 HCT-116 p53 Agonism Beta-lactamase Assay, Ratio, Phase 5 (AID 2283599)
In short: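 HCT-116 p53-bla cells (4000/well) plated 5 h, dosed with compound (217-fold DMSO dilution) for 16 h at 37 C; CCF4-AM substrate 2 h at room temperature. Activity is the 460/530 nm emission ratio (405 nm excitation), fitted in gain-of-signal direction versus DMSO.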

[18] = CCTE_Deisenroth_AIME_96WELL_CTox_Active: Cytotoxicity Assessment (CTOX) in CCTE's 96-well Estrogen Receptor Transactivation Assay with AIME metabolic competence (metabolism positive), Deisenroth Lab (AID 2284028)
In short: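 Cytotoxicity in VM7Luc4E2 breast cells after 24 h exposure to medium from a 2 h metabolic pre-incubation with induced rat hepatic S9 in alginate microspheres; fluorescent live-cell protease readout, 10-point series 0.002–200 uM, n=4.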

[19] = CCTE_Deisenroth_AIME_96WELL_CTox_Inactive: Cytotoxicity Assessment (CTOX) in CCTE's 96-well Estrogen Receptor Transactivation Assay without AIME metabolic competence (metabolism negative), Deisenroth Lab (AID 2284029)
In short: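 Metabolism-negative mode: alginate-water lids without rat S9, 2 h pre-incubation of 10-point series (0.002 - 200 uM). Conditioned medium on VM7Luc4E2 cells 24 h; loss of fluorescent live-cell protease signal marks cytotoxicity.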

PGR (gene 5241) = PGR (gene 5241) (UniProt P06401); assay: TOX21_PR_BLA_Followup_Antagonist_ratio: Tox21 HEK293 Progesterone Receptor (PR) Antagonism Beta-lactamase Follow-Up Assay, Ratio (AID 2283934);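 also: PR-UAS-bla HEK293T cells stimulated with 1 nM R5020 agonist for 16 hr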
PGR (gene 5241), sequence (P06401 whole entry, looked up): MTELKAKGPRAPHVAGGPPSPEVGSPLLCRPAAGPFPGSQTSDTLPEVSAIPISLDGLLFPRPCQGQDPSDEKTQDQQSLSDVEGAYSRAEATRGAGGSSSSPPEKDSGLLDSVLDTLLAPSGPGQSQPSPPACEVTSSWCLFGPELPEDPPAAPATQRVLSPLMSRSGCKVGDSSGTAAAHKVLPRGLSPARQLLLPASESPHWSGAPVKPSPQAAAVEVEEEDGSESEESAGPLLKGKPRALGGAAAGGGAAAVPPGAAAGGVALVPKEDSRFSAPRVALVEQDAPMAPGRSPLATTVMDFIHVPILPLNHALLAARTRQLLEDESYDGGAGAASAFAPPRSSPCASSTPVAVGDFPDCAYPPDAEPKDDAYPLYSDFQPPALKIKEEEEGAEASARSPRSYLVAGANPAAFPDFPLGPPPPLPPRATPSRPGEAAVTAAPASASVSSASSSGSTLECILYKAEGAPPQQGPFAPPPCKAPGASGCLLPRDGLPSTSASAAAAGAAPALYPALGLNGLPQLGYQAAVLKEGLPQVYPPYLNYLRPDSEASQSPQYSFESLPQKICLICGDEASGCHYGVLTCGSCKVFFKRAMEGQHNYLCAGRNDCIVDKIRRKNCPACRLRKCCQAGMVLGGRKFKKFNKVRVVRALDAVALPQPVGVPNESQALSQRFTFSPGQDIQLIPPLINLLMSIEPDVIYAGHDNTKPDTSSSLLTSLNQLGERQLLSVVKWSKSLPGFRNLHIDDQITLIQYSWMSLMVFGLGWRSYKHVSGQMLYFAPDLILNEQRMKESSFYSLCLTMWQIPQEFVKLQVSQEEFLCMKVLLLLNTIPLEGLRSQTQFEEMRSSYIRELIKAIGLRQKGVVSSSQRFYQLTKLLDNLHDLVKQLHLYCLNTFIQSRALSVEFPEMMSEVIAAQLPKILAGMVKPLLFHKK
In short: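 Cells are plated, rested 6 hr, then dosed with test compound in DMSO and challenged with 1 nM promegestone. After 16 hr incubation, substrate loading for 2 h at room temperature precedes fluorescence reading; viability is measured in the same wells.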

[20] = TOX21_TRB_BLA_Antagonist_Followup_viability: Viability Assessment in the Tox21 Thyroid Hormone Receptor beta Antagonism Beta-lactamase (BLA) Follow-Up Assay (AID 2283961)
In short: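 In the same wells as the reporter read, cell health was gauged by CellTiter-Glo ATP luminescence, with signal loss indicating reduced viability. Cells had been exposed to test compounds for 18 h.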

[21] = target: Retinoic acid receptor RXR-alpha (Homo sapiens) (UniProt P19793); assay: TOX21_TR_RXR_BLA_Antagonist_Followup_ratio: Tox21 Thyroid Hormone Receptor beta Retinoid X Receptor alpha (RXRa) Antagonism Beta-lactamase (BLA) Follow-Up Assay, Ratio (AID 2283972)
Retinoic acid receptor RXR-alpha (Homo sapiens), sequence (P19793 whole entry, looked up): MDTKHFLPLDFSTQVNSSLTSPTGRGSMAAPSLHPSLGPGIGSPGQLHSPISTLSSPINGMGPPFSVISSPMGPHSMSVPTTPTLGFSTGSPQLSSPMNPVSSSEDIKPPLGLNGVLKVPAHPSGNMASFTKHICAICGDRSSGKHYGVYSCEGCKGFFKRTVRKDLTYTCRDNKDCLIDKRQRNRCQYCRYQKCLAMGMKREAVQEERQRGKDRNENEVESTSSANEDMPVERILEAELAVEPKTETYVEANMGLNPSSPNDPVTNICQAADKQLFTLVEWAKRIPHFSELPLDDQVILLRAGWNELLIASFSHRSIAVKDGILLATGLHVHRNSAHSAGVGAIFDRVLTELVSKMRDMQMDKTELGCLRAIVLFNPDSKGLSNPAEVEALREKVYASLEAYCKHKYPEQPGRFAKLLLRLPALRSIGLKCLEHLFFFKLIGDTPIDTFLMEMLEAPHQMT
In short: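 Compounds were tested in triplicate at 11 concentrations on RXRa-bla HEK293T cells for 16 h. Substrate cleavage ratio, normalized to DMSO, gave the endpoint.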

[22] = TOX21_TR_RXR_BLA_Antagonist_Followup_viability: Viability Assessment in the Tox21 Thyroid Hormone Receptor beta Retinoid X Receptor alpha (RXRa) Antagonism Beta-lactamase (BLA) Follow-Up Assay (AID 2283979)
In short: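 RXRa-bla HEK293T cells (2,500/well, phenol red-free DMEM, 2% charcoal-stripped FBS) were attached 5 h, then exposed to compounds at 11 concentrations in triplicate for 16 h at 37C. Viability measured by CellTiter-Glo ATP luminescence, bidirectional fitting versus DMSO.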

Measured: AC50

CC1=C(/C=C/C(C)=C/C=C/C(C)=C\C(=O)O)C(C)(C)CCC1
active: [3] 42.9 µM | [4] 87.3 µM | [8] 100 µM | [9] 159 nM | [10] 41.3 µM | [11] 69.5 µM | [12] 119 nM | [13] 10.7 µM | [14] 20.2 µM | [15] 16.7 µM | [16] 19 µM
inactive: [1] | [2] | [5] | [6] | [7]

CCO
inactive: [1] | [2] | [3] | [4] | [5] | [6]

CCC1C(=O)OCC1Cc1cncn1C (stereo not drawn)
inactive: [1] | [2] | [3] | [4] | [5] | [6]

CC(C)(c1ccccc1)c1ccccc1
inactive: [1] | [2] | [3] | [4] | [17] | [6] | [18] | [19]

O=C(NC1CCN(CCc2c[nH]c3ccccc23)CC1)c1ccccc1
inactive: [1] | [2] | [3] | [4] | [6]

CC(=O)OCC(=O)[C@@]1(O)CCC2C3CCC4=CC(=O)CC[C@]4(C)C3C(O)C[C@@]21C (stereo partly drawn)
inactive: [1] | [2] | [3] | [4] | [5] | [6] | PGR (gene 5241)

CO[C@@]1(NC(=O)CSCC#N)C(=O)N2C(C(=O)O)=C(CSc3nnnn3C)CS[C@@H]21
inactive: [1] | [2] | [3] | [4] | [17] | [6]

NCCN1CCNC1=O
inactive: [1] | [2] | [3] | [4] | [5] | [6]

NCCC(O)(P(=O)(O)O)P(=O)(O)O
inactive: [1] | [2] | [3] | [4] | [17] | [6]

CC1(C)S[C@@H]2[C@H](NC(=O)C(N)c3ccccc3)C(=O)N2[C@H]1C(=O)OC1OC(=O)c2ccccc21 (stereo partly drawn)
inactive: [1] | [2] | [3] | [4] | [17] | [6] | [20] | [21] | [22]

Cc1c(NC(C)C)c(=O)n(-c2ccccc2)n1C
inactive: [1] | [2] | [3] | [4] | [5] | [6]

CCCCC[C@H](O)/C=C/[C@H]1[C@H](O)CC(=O)[C@@H]1C/C=C\CCCC(=O)O
inactive: [1] | [2] | [3] | [4] | [5] | [6]

NC(=O)c1ncn([C@@H]2O[C@H](CO)[C@@H](O)[C@H]2O)c1N
inactive: [1] | [2] | [3] | [4] | [5] | [6]
